From PubChem BioAssay
Rows were chosen to be rich in hits. Some 17% of all compounds tested hit in one or more screens of this group.
TGFb inhibitor: qHTS for Inhibitors of TGF-b. Potency, µM (titrated, usually from 46.1 µM), usual class: inhibitors. 410,000 compounds, 1.2% hits. HepG2 CAGA-GFP TGF-b/SMAD3 reporter, GFP fluorescence, 18 h; TGF-beta stimulated, 500 pg/mL final; further: nearly all actives have a fitted effect of over 65% in size
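HEPG2 CAGA-GFP cells (1000/well, DMEM with 1% FBS) were pre-incubated 2 h at 37 degrees C, given compound by pin tool, then stimulated with TGF-beta at 500 pg/mL final for 18 h before per-cell GFP fluorescence imaging.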
DT40 TDP1 no CPT: qHTS for Inhibitors of human tyrosyl-DNA phosphodiesterase 1 (TDP1): qHTS in cells in absence of CPT; Potency, µM (titrated, usually from 46.2 µM), actives largely listed as inhibitors; 420,000 compounds, 15% hits; DT40 Tdp1-/- hTDP1 cells, no CPT, ATP luminescence, 48 h; AID 686978, 2013; further: nearly all actives have a fitted effect of over 55% in size
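No-CPT arm: Tdp1-/-;hTDP1 DT40 cells (400/well) plus compounds, incubated ≥48 hr at 37 °C. Readout CellTiter-Glo luminescence.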
ATXN viability: Viability Counterscreen for Primary qHTS for Inhibitors of ATXN expression; Potency, µM (doses to about 56.7 µM), hits mostly cytotoxic; S2 cells (HEK-293 line with an ATXN2-luciferase reporter) viability, CellTiter-Fluor protease fluorescence, 24 h; 400,000 compounds, 0.49% hits; AID 651635, 2014; further: nearly all actives have a fitted effect of over 40% in size
ATXN2 expr inh: Primary qHTS for Inhibitors of ATXN expression; HEK-293 ATXN2-luciferase reporter, luminescence, 24 h; Potency, µM (doses to about 57 µM), hits mostly inhibitors; 360,000 compounds, 0.72% hits; further: nearly all actives have a fitted effect of over 55% in size
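qHTS (up to 57 uM final) was run with 24 h compound exposure of reporter cells at 37 °C. Each well was multiplexed: SteadyGlo luminescence measured ATXN2-luciferase expression after a fluorogenic Gly-Phe-AFC viability readout (25 uM final).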
HepG2 tox: qHTS for Inhibitors of TGF-b: Cytotox Counterscreen; HepG2 CAGA-GFP viability, ATP luminescence, 18 h; Potency, µM (titrated, usually from 46.1 µM), usual class: cytotoxic; AID 588856, 2011; 410,000 compounds, 0.76% hits
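HepG2 CAGA-GFP cells (1000/well, DMEM with 1% FBS) received compound, then TGF-beta at 500 pg/mL final, and were incubated 18 hours at 37 degrees C. Viability was read by CellTiter-Glo luminescence. Media-only wells were set as complete cell-killing and DMSO as no toxicity.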
TDP1 cell CPT: qHTS for Inhibitors of human tyrosyl-DNA phosphodiesterase 1 (TDP1): qHTS in cells in presence of CPT; chicken DT40 Tdp1-/-;hTDP1 cells + 20 nM CPT, ATP luminescence, 48 h; Potency, µM (top dose mostly 46.2 µM), hits mostly inhibitors; 420,000 compounds, 12% hits; AID 686979, 2013; further: nearly all actives have a fitted effect of over 55% in size
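Chicken DT40 Tdp1-/- cells complemented with human TDP1, 400 cells/well, exposed to compounds plus 20 nM camptothecin for at least 48 h at 37 C; viability read as ATP content by CellTiter-Glo luminescence.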
A number is an active result; ! = not active in a repeat; [ ] = another dose, or the depositor's remark. The call rests on the fitted dose curve; in most records, active means well fitted curve in the direction sought with a large enough effect; inconclusive means small, poorly fitted or top-dose-only effect, or another doubt; inactive means no such curve, though single readings can be large; an effect the other way counts as inactive or inconclusive.

How did CN(C(=O)Nc1ccccc1)C1CCCCC1 do in these assays?
TGFb inhibitor: inactive; DT40 TDP1 no CPT: inactive; ATXN viability: inactive; ATXN2 expr inh: inactive; HepG2 tox: inactive; TDP1 cell CPT: inactive

What do the screens show for `COc1cc(CN2CCC3(CC2)c2ccccc2[C@@H](NC(=O)c2ccccc2OC)[C@@H]3O)ccc1F`?
DT40 TDP1 no CPT: 18µM; ATXN viability: inconclusive; TDP1 cell CPT: inactive[9.04 µM]

How did COc1cc(NC(=O)C2CC(c3c(F)cccc3Cl)=NO2)c(OC)cc1Cl (configuration not stated) do in these assays?
TGFb inhibitor: inactive; DT40 TDP1 no CPT: inconclusive; ATXN viability: inactive; ATXN2 expr inh: inactive; HepG2 tox: inactive; TDP1 cell CPT: inconclusive

What do the screens show for `CCC1CN(C(=O)N2CCC(C(=O)NCc3cccc(C)c3)CC2)c2ccccc2O1` (configuration not stated)?
TGFb inhibitor: inactive; DT40 TDP1 no CPT: 21µM; HepG2 tox: inactive; TDP1 cell CPT: 16µM

How did COc1ccc(CCN2C(=O)N(c3ccc(C)cc3)C(=O)C2CC(=O)Nc2ccc(F)cc2)cc1 (configuration not stated) do in these assays?
TGFb inhibitor: inconclusive; DT40 TDP1 no CPT: 20.6µM; ATXN viability: inactive; ATXN2 expr inh: inactive; HepG2 tox: inactive; TDP1 cell CPT: inconclusive

Results for COc1cccc(OC)c1CN1CCC2(CCC(CNC(=O)c3ccn(C)n3)O2)CC1 (configuration not stated) ?
DT40 TDP1 no CPT: inconclusive; ATXN viability: inactive; TDP1 cell CPT: inconclusive

How did Cc1cc(OCc2cc(C(=O)N(Cc3nccn3C)C(C)C)no2)cc(C)c1Cl do in these assays?
TGFb inhibitor: inconclusive; DT40 TDP1 no CPT: 6.51µM; ATXN viability: inactive; ATXN2 expr inh: inactive; HepG2 tox: inactive; TDP1 cell CPT: 16.4µM

How did COC(=O)[C@]12CCCCC=C1N(CCc1ccc(OC)c(OC)c1)C(=O)[C@H](CC(=O)NCCCCc1ccccc1)C2 do in these assays?
DT40 TDP1 no CPT: 16µM; TDP1 cell CPT: 21µM

How did CC(C)(C)C1COc2ccccc2N1C(=O)c1ccccc1Cl (configuration not stated) do in these assays?
TGFb inhibitor: inactive; DT40 TDP1 no CPT: inconclusive; ATXN viability: inactive; ATXN2 expr inh: inactive; HepG2 tox: inactive; TDP1 cell CPT: inconclusive

How did CC(C)(C)CC(=O)Nc1nnc(SCC(=O)NC2CCCCC2)s1 do in these assays?
TGFb inhibitor: inactive; DT40 TDP1 no CPT: inconclusive; ATXN viability: inactive; ATXN2 expr inh: inactive; HepG2 tox: inactive; TDP1 cell CPT: inactive

How did NNC(=O)c1cccc(S(=O)(=O)Nc2cccc(C(F)(F)F)c2)c1 do in these assays?
TGFb inhibitor: inactive; DT40 TDP1 no CPT: inactive; ATXN viability: inactive; HepG2 tox: inactive; TDP1 cell CPT: inactive

Results for Cc1ccc(NC(=O)c2ccc(CNS(=O)(=O)c3ccc4c(c3)C(C)(C)C(=O)N4C)cc2)cc1 ?
TGFb inhibitor: inactive; DT40 TDP1 no CPT: inactive; HepG2 tox: inactive; TDP1 cell CPT: inactive

What do the screens show for `CCOc1ccc(-n2c(/C=C/c3cccc(F)c3)nc3cc(OC)c(OC)cc3c2=O)cc1`?
TGFb inhibitor: inconclusive; DT40 TDP1 no CPT: 9.2µM; HepG2 tox: inactive; TDP1 cell CPT: 9.2µM

What do the screens show for `Cc1ccnn1CC(=O)N1CCOc2c(cc(-c3csc4ccccc34)cc2OC2CCOC2)C1` (configuration not stated)?
DT40 TDP1 no CPT: inconclusive; ATXN viability: inactive; TDP1 cell CPT: inconclusive

What do the screens show for `CC1=C(C(N)=O)C(c2cccc(O)c2)n2ncnc2N1` (configuration not stated)?
TGFb inhibitor: inactive; DT40 TDP1 no CPT: inactive; ATXN viability: inactive; ATXN2 expr inh: inactive; HepG2 tox: inactive; TDP1 cell CPT: inactive

What do the screens show for `CSCCC(NC(=O)c1ccc(Cl)cc1Cl)C(=O)OC1CCCCC1=O` (configuration not stated)?
TGFb inhibitor: inactive; DT40 TDP1 no CPT: inactive; ATXN viability: inactive; ATXN2 expr inh: inactive; HepG2 tox: inactive; TDP1 cell CPT: inactive

What do the screens show for `Cc1oc(-c2cccc(Cl)c2)nc1CSCC(=O)O`?
TGFb inhibitor: inactive; DT40 TDP1 no CPT: 29.1µM!; ATXN viability: inactive; ATXN2 expr inh: inconclusive; HepG2 tox: inactive; TDP1 cell CPT: 16.4µM!

How did COc1ccc(OC)c(-c2cc(Cl)c3c(c2)CC(CNC(=O)c2cnn4cccnc24)O3)c1 (configuration not stated) do in these assays?
DT40 TDP1 no CPT: inactive; ATXN viability: inactive; TDP1 cell CPT: inactive[9.04 µM]

What do the screens show for `CCCn1cc(S(=O)(=O)c2cc(C)ccc2C)c(=O)c2cc(F)c(N3CCN(CC)CC3)cc21`?
TGFb inhibitor: inactive; DT40 TDP1 no CPT: inactive; HepG2 tox: inactive; TDP1 cell CPT: inconclusive

What do the screens show for `Cc1ccc2c(=O)cc(C(=O)NCCc3ccc(S(N)(=O)=O)cc3)oc2c1`?
TGFb inhibitor: inactive; DT40 TDP1 no CPT: inactive; ATXN viability: inactive; ATXN2 expr inh: inactive; HepG2 tox: inactive; TDP1 cell CPT: inactive

What do the screens show for `CCc1c(C)sc(NC(=O)C2CC(c3c(F)cccc3Cl)=NO2)c1C#N` (configuration not stated)?
TGFb inhibitor: inactive; DT40 TDP1 no CPT: inconclusive; ATXN viability: inactive; ATXN2 expr inh: inactive; HepG2 tox: inactive; TDP1 cell CPT: 16µM

How did CC[C@@]1(O)C(=O)OCc2c1cc1n(c2=O)Cc2cc3c([N+](=O)[O-])cccc3nc2-1 do in these assays?
DT40 TDP1 no CPT: 0.211µM; TDP1 cell CPT: 0.0335µM

Results for CCN(c1cc(C)cc(C)c1)S(=O)(=O)c1nnc(NC(=O)c2cccc(F)c2)s1 ?
TGFb inhibitor: inactive; DT40 TDP1 no CPT: 13µM; HepG2 tox: inactive; TDP1 cell CPT: 11.6µM

What do the screens show for `Cc1ccc(-n2nc3c(=O)n(CCCC(=O)NCC(C)c4ccccc4)nc(C)c3c2C)cc1` (configuration not stated)?
TGFb inhibitor: inactive; DT40 TDP1 no CPT: 15µM; ATXN viability: inactive; HepG2 tox: inactive; TDP1 cell CPT: inconclusive

How did COC(=O)COc1ccc(S(=O)(=O)Nc2ccc(C(N)=O)cc2)cc1C do in these assays?
TGFb inhibitor: 15.8µM; DT40 TDP1 no CPT: inactive; ATXN viability: inactive; ATXN2 expr inh: inactive; HepG2 tox: inactive; TDP1 cell CPT: inconclusive

How did O=[N+]([O-])c1ccc2c(c1)-c1ccccc1C2=NO do in these assays?
TGFb inhibitor: inconclusive; DT40 TDP1 no CPT: 16µM; ATXN viability: inconclusive; ATXN2 expr inh: inactive; HepG2 tox: inactive; TDP1 cell CPT: 18µM
